HIV RNase H inh-1: blocks HIV-1 RNase H cleavage of RNA/DNA duplex; P04585; RT-RNase H RNA/DNA duplex cleavage, fluorescence; inhibition, % at 10 µM; 65,000 compounds, 1.9% hits; AID 565; in the data active = inhibition above about 50%
HIV RNase H inh-2: confirmation of HIV-1 reverse transcriptase RNase H inhibitors; shares compounds with HIV RNase H inh-1; Recombinant RT RNase H, fluorescent RNA/DNA duplex cleavage; inhibition, % at 10 µM; 1,000 compounds, 39% hits; in the data active = inhibition above about 48%; inconclusive = no clear call, values can overlap the other calls
* = called active by the depositor; ? = inconclusive. This excerpt belongs to a sample that is enriched for hits.

SMILES	HIV RNase H inh-1	others
COc1cc(NS(=O)(=O)c2ccc(C)cc2)ccc1-n1cnnn1	-7.1
CC(C)(C)N1C(=O)c2ccc(C(=O)NCc3ccco3)cc2C1=O	5.7
N#CC1(c2ccccc2)CCCN1C(=O)c1ccc(Br)o1 (stereo unspecified)	-23.6
Cc1cc(C(=O)CSc2nnc(-c3ccc(OC(F)F)cc3)o2)c(C)n1Cc1cccs1	78.6*	HIV RNase H inh-2=67.5*
CCOCCn1c(SCc2ccccc2)nc2c1c(=O)[nH]c(=O)n2C	-31.7
CC(=O)C1=C(C)Nc2ncnn2C1c1ccc(Cl)cc1Cl (stereo unspecified)	-0.1
N#CCSc1nnc(Cc2cccc3ccccc23)n1C1CCCCC1	-17.0
CCN1C(=O)/C(=C2/Sc3ccc(OC)cc3N2C)SC1=Nc1cccc(O)c1	51.2*	HIV RNase H inh-2=27.6
CCn1c(Cc2ccccc2)nnc1SCC(=O)Nc1ccc2c(c1)OCCO2	-19.9
Cc1nc(SCC(=O)c2ccc(F)cc2)n[nH]1	5.9
O=C(CN1CCN(C2CCCCC2)CC1)NCCC1=CCCCC1	6.0
Cc1ccc(-c2nc3cnccn3c2Nc2ccccc2)o1	88.1*	HIV RNase H inh-2=25.4
CC(=O)C(Sc1ccc2nnc(-c3ccc(F)cc3)n2n1)C(C)=O	22.7
CCCCCCNC(=O)c1c(N)n(/N=C/c2ccco2)c2nc3ccccc3nc12	71.2*	HIV RNase H inh-2=88.4*
O=C(CCCc1cccs1)N1CCN(S(=O)(=O)c2ccccc2Br)CC1	-18.5
CCCCOc1ccc(N2C(=O)CC(N(O)c3ccccc3)C2=O)cc1 (stereo unspecified)	12.7
CC(=O)c1cccc(NC(=O)COc2ccc(S(=O)(=O)N3CCCCC3)cc2)c1	-0.5
Cc1nn2c(=O)cc(CSc3nc4ccccc4[nH]3)nc2s1	-0.3
COc1ccc(C2CC(c3ccc(Cl)cc3)n3nc(N)nc3N2)cc1 (stereo unspecified)	-9.5
CNC(=O)C1C2C=CC3(O2)C1C(=O)N(C1CC1)C3C(=O)NCc1ccc(OC)cc1 (stereo unspecified)	-6.9
CCCCOC(=O)CSc1nc(N)c(C#N)c(-c2ccc(OC)cc2)c1C#N	0.7
CCc1nnc(NC(=O)NCN2C(=O)C3C4C=CC(C4)C3C2=O)s1 (stereo unspecified)	-3.1
CCOC(=O)c1ccc(N2CSC3=C(C#N)C(c4cccs4)CC(=O)N3C2)cc1 (stereo unspecified)	35.5
CCSC1=C(C#N)C(c2ccc(F)cc2)CC(=O)N1 (stereo unspecified)	-2.1
CCSCc1nnc(SCC(=O)Nc2cccc(SC)c2)n1C	-14.2
SMILES	HIV RNase H inh-1	others
CC1CCc2c(C(=O)N3CCN(S(=O)(=O)c4cccs4)CC3)csc2C1 (stereo unspecified)	-5.5
CC(C)CNC(=O)c1c(N)n(/N=C/c2ccccn2)c2nc3ccccc3nc12	61.1*	HIV RNase H inh-2=62.9*
O=C(CCNc1cccc(Cl)c1)c1ccco1	-20.5
COc1ccc(C2C(=O)N(C3CCCCC3)CC(=O)N2Cc2ccco2)cc1 (stereo unspecified)	7.4
Cc1ccc(-c2nnn(CC(=O)N(CC(=O)NC(C)C)c3cnc4ccccc4c3)n2)o1	-5.0
c1ccc2[nH]c(SCCN3CCOCC3)nc2c1	-4.2
COCCN(CC(=O)NCc1ccccc1)C(=O)CCC(=O)Nc1ccccn1	-10.2
CC1=C(C(N)=O)C(c2ccccn2)n2nc(SCc3ccccc3Cl)nc2N1 (stereo unspecified)	-2.8
O=c1[nH]c(=O)n(CCC2=CCCCC2)c(O)c1C=NCCN1CCNCC1	14.0
COc1cccc(CNC(=O)CCNS(=O)(=O)c2cccs2)c1	-0.1
C[C@H](N)c1nnc(SCc2ccc(Cl)cc2Cl)o1	-9.9
OC1(c2ccccc2)C/C(=N\n2cnnc2)C=C1c1ccccc1 (stereo unspecified)	-14.4
CN(C)P(=NC(=O)COc1ccc(Cl)cc1Cl)(N(C)C)N(C)C	-25.8
O=C(/C=N/O)NCCCn1ccnc1	-6.3
O=C1CS/C(=N\C(=O)N2c3ccccc3Sc3ccccc32)N1	19.3
COc1ccccc1N1CCN(C(c2cc3cc(C)ccc3[nH]c2=O)c2nnnn2C2CCCC2)CC1 (stereo unspecified)	53.8*	HIV RNase H inh-2=26.0
O=C(/C=N/O)NCCN1CCCCC1	71.5*	HIV RNase H inh-2=23.2
CCC(C(=O)NC1CCCC1)N(C(=O)Cn1nnc(-c2ccc(C)o2)n1)c1cnc2ccccc2c1 (stereo unspecified)	65.9*	HIV RNase H inh-2=47.4
COc1ccccc1NC(=O)N1CCN(c2ncccn2)CC1	-1.7
CCC1CC2(C)NC(=O)c3c(sc4c3CC(C)(C)OC4)N2C1=O (stereo unspecified)	79.0*	HIV RNase H inh-2=59.6*
c1ccc(Cc2nn3c(Cn4nnc5ccccc54)nnc3s2)cc1	73.9*	HIV RNase H inh-2=68.2*
CC1(C)NC(=O)N(CCCSc2ccc(Cl)cc2)C1=O	4.7
CN1C(=O)CSc2ccc(NC(=O)NCCC3=CCCCC3)cc21	-41.5
COc1ccc(NC(=O)CCc2nc(-c3ccccc3F)no2)cc1	-3.5
CCn1c(SCC(=O)Nc2nonc2C)nnc1-c1ccco1	1.4
SMILES	HIV RNase H inh-1	others
O=C(CCC(=O)N(Cc1ccco1)C(C(=O)NC1CCCC1)c1ccncc1)Nc1cccnc1 (stereo unspecified)	-5.3
CC(C)(C)C(=O)/C(C#N)=c1\s/c(=C\c2ccncc2)c(=O)n1CCCN1CCOCC1	7.5
COc1cc(OC)c(C2C(C(=O)O)c3ccccc3C(=O)N2C)cc1OC (stereo unspecified)	0.6
CC(=O)N1CCN(c2ccc(NCc3ccc(C)cc3)cc2)CC1	0.4
Cc1ccc(C)c(Cn2c(=O)n(CCCC(=O)NCc3ccco3)c(=O)c3ccccc32)c1	-2.4
Cc1c(NC(=O)c2ccc3c(c2)OCO3)cccc1-c1nc2ccccc2o1	3.5
CCOC(=O)N1CCN(C(=O)c2ccc(CN(c3ccccc3)S(C)(=O)=O)cc2)CC1	-9.3
CC(C)CNC(=O)CN(C1CCCCC1)S(=O)(=O)c1ccccc1	-8.9
CCOc1ccc(C2C(C#N)=C(N)SC(N)=C2C#N)c(OCC)c1	72.0*	HIV RNase H inh-2=19.1
CC(=O)Oc1ccc(C(c2ccc(OC(C)=O)cc2)c2ccccn2)cc1	-9.3
CCCCc1ccc(C2C(C#N)=C(N)SC(N)=C2C#N)s1	5.8
O=C1c2ccccc2S(=O)(=O)N1CC(O)Cn1ccc2ccccc21 (stereo unspecified)	-7.3
Cc1ccc(CNC(=O)CSc2ncccn2)cc1	-14.3
Cc1ccc(NCCNc2ccc(C)cc2)cc1	-4.4
O=C1CC(N(Cc2ccco2)C(=O)Nc2ccc(F)cc2)C(=O)N1c1ccc(F)cc1 (stereo unspecified)	-7.2
COc1ccc(-n2nc(C(=O)NCC(=O)NCc3ccco3)c3ccccc3c2=O)cc1	-9.6
CCCCN(CCCNC(=O)C1CCN(S(=O)(=O)CC)CC1)c1ccccc1	1.1
COC(=O)NCc1cc2cc(Cl)ccc2[nH]1	1.3
COc1ccccc1-n1c(SCC(=O)Nc2cccc(C)c2)nc2c(c1=O)SCC2	-8.3
CCOCCn1c(SCC(=O)OCc2ccccc2)nc2c1c(=O)[nH]c(=O)n2C	86.3*
O=c1c2c([nH]c3ccc(Br)cc13)CCCC2	-1.8
COc1ccc(S(=O)(=O)c2c(N)n(Cc3ccco3)c3nc4ccccc4nc23)cc1	47.2
CCN1C(=O)/C(=C2/Sc3ccc(OC)cc3N2C)SC1=Nc1ccc(C(C)=O)cc1	6.2
C/C(N)=C(/C#N)C(=O)CSc1nnc(-c2ccc(OC(F)F)cc2)o1	-3.5
COc1ccc(N2CCN(Cc3cc(=O)oc4cc5c(cc34)CCCC5)CC2)cc1	81.5*	HIV RNase H inh-2=62.7*
Cc1cc(C)nc(SCC(=O)Nc2cc(C)on2)n1	-17.3
